From ChEMBL document CHEMBL1961873, “Compounds: GSK PKIS; Assays: Nanosyn kinase panel” (2012)

Legend:
[1] = biological target: High affinity nerve growth factor receptor (Homo sapiens) (UniProt P04629); settings: at 1 µM;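 also: each value is the mean percent inhibition of TRKA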
[2] = biological target: BDNF/NT-3 growth factors receptor (Homo sapiens) (UniProt Q16620); settings: at 0.1 µM
[3] = biological target: BDNF/NT-3 growth factors receptor (Homo sapiens) (UniProt Q16620); settings: at 1 µM
[4] = biological target: NT-3 growth factor receptor (Homo sapiens) (UniProt Q16288); settings: at 0.1 µM
NT-3 growth factor receptor (Homo sapiens), sequence (Q16288 32-839 limits assumed): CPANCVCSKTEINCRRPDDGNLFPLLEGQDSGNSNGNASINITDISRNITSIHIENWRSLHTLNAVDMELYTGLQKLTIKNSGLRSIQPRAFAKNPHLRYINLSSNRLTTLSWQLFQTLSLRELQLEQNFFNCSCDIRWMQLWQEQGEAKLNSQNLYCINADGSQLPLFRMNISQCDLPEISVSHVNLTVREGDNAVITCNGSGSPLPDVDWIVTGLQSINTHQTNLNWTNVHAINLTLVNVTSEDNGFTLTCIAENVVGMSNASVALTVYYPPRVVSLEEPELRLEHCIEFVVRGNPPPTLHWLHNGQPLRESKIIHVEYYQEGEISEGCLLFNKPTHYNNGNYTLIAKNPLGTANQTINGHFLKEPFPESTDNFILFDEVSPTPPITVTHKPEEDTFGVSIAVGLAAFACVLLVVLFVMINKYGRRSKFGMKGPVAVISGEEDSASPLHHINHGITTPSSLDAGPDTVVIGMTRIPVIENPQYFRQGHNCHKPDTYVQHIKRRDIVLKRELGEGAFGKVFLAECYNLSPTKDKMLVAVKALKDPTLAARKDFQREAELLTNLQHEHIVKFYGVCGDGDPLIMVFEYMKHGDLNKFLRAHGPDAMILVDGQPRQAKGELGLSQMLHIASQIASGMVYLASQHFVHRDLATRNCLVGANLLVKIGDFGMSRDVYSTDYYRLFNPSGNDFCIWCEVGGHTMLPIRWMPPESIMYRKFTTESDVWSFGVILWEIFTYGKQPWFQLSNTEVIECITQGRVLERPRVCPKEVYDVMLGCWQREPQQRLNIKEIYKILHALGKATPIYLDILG

[5] = biological target: NT-3 growth factor receptor (Homo sapiens) (UniProt Q16288); settings: at 1 µM
[6] = biological target: T1, Tyrosine-protein kinase TXK (Homo sapiens) (UniProt P42681); settings: at 0.1 µM
T1 sequence (whole entry): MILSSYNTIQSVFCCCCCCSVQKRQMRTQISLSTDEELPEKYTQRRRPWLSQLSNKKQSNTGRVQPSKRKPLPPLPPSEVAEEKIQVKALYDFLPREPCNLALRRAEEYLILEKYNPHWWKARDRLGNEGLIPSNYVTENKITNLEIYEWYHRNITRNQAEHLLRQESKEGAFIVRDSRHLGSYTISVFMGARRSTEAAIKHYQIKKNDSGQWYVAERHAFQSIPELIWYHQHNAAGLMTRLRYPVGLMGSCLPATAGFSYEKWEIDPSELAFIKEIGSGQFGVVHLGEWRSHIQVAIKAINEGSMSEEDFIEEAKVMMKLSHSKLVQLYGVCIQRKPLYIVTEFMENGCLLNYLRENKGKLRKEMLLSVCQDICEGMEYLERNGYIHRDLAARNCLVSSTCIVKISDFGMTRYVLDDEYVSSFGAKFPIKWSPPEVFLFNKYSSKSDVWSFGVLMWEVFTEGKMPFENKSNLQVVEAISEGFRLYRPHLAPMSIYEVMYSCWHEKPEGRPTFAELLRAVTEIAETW

[7] = biological target: T1, Tyrosine-protein kinase TXK (Homo sapiens); settings: at 1 µM
[8] = biological target: Non-receptor tyrosine-protein kinase TYK2 (Homo sapiens) (UniProt P29597); settings: at 0.1 µM;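 also: each value is a mean of the inhibition readings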
Non-receptor tyrosine-protein kinase TYK2 (Homo sapiens), sequence (P29597 whole entry): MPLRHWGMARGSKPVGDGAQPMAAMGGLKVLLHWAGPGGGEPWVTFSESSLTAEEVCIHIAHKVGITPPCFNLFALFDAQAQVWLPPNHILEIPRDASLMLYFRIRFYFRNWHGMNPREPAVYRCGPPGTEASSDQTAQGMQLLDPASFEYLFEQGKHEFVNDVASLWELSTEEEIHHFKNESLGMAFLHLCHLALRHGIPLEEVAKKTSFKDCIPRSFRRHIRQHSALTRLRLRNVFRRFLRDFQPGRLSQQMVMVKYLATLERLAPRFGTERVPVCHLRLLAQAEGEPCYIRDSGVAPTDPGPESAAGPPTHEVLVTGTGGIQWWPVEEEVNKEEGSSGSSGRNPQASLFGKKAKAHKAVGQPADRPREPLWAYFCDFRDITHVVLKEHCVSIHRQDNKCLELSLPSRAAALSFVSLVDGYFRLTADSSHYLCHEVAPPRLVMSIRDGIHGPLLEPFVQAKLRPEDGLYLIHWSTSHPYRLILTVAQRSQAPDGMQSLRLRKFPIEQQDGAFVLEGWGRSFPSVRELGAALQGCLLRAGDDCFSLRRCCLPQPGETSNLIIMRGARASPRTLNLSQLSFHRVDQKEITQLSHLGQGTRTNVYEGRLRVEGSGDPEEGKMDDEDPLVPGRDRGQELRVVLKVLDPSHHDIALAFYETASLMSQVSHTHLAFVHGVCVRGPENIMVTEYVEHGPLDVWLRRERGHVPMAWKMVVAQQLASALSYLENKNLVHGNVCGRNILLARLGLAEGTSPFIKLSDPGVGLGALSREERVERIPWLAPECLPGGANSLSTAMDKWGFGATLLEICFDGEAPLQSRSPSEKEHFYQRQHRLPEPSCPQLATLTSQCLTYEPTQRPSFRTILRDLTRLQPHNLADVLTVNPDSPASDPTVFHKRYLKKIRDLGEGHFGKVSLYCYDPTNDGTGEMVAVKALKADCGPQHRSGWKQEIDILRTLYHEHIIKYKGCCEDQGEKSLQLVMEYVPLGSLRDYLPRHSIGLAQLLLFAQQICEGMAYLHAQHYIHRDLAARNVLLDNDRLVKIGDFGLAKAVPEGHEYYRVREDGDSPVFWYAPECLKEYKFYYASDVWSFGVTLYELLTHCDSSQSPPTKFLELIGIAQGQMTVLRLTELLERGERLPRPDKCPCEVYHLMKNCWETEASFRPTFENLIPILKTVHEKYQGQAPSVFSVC

[9] = biological target: T2, Dual specificity protein kinase TTK (Homo sapiens) (UniProt P33981); settings: at 1 µM;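 also: reported figures are mean TTK inhibition at 1 µM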
T2 sequence (whole entry): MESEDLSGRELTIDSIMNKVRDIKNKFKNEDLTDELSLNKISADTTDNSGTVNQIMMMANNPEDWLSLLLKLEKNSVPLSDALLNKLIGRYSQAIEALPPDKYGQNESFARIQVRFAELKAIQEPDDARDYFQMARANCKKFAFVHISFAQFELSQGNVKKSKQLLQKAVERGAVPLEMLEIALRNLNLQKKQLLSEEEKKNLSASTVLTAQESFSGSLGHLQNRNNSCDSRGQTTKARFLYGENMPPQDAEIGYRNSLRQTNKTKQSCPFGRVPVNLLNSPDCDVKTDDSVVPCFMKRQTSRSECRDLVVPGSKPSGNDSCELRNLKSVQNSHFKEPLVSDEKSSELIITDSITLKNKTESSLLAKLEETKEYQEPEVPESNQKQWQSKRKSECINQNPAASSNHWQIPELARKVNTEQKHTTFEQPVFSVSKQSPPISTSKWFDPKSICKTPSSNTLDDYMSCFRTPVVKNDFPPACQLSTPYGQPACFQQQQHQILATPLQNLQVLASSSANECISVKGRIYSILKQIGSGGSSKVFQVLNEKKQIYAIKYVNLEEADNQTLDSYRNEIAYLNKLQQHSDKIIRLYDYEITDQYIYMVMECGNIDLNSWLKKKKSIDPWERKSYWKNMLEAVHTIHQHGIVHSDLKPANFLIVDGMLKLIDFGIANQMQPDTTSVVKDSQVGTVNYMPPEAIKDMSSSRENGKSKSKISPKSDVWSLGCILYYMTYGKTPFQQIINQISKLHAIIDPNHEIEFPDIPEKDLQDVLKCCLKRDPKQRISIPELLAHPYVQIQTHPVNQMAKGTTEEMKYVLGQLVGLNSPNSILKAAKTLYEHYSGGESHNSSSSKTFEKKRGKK

[10] = biological target: T3, Aurora kinase A (Homo sapiens) (UniProt O14965); settings: at 0.1 µM;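 also: each reported value is a mean percent inhibition of Aurora-A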
T3 sequence (whole entry): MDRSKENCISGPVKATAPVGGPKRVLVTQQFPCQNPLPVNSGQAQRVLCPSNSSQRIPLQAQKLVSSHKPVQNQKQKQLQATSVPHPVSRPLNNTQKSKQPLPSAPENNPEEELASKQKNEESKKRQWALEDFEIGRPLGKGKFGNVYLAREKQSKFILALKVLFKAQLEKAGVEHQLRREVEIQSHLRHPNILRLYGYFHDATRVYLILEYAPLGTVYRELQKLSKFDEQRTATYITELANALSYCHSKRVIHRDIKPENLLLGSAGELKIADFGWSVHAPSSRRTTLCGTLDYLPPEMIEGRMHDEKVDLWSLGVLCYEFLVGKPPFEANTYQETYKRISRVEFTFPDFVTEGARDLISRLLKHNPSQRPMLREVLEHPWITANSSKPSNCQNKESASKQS

BDNF/NT-3 growth factors receptor (Homo sapiens), sequence (Q16620 32-822 limits assumed): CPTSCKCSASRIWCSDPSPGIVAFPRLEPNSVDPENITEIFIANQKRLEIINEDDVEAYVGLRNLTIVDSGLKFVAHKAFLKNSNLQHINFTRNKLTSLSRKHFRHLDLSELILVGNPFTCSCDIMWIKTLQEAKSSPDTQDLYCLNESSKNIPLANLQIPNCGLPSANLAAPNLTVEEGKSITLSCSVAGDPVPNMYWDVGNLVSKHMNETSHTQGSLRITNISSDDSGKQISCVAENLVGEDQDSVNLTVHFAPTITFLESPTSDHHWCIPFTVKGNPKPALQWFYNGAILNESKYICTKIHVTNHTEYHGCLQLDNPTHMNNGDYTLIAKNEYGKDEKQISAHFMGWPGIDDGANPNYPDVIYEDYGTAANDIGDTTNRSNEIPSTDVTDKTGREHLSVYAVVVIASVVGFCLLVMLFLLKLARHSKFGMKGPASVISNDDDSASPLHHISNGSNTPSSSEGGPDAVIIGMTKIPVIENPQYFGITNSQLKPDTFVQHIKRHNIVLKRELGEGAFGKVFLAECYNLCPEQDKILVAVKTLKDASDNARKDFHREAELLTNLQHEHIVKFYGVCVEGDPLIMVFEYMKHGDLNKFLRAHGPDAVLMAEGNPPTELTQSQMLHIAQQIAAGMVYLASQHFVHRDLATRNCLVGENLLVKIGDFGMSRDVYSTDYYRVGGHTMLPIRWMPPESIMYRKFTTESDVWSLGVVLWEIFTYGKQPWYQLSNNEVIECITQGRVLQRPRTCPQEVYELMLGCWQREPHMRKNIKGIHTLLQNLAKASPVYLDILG
High affinity nerve growth factor receptor (Homo sapiens), sequence (P04629 33-796 limits assumed): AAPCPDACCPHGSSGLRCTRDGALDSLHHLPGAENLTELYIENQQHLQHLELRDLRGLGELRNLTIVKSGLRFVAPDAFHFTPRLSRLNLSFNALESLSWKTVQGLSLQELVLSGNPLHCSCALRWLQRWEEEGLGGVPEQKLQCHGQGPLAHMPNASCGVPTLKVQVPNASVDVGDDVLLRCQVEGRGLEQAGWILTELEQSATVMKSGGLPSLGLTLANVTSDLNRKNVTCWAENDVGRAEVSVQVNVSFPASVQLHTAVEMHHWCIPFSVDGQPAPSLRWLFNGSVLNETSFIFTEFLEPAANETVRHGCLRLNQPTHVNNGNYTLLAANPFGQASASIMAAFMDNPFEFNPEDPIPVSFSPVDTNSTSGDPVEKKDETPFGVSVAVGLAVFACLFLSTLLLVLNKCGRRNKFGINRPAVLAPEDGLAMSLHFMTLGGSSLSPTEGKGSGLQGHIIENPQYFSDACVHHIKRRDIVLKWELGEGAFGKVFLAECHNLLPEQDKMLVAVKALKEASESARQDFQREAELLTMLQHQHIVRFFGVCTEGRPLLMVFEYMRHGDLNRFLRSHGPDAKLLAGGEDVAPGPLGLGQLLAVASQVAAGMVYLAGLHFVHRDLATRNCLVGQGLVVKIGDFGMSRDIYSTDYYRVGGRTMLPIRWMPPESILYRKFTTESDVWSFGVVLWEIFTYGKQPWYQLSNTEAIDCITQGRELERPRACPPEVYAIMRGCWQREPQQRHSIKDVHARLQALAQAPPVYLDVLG

Structure (SMILES) | inhibition [1] [%] | inhibition [2] [%] | inhibition [3] [%] | inhibition [4] [%] | inhibition [5] [%] | inhibition [6] [%] | inhibition [7] [%] | inhibition [8] [%] | inhibition [9] [%] | inhibition [10] [%]
COc1cc2ncn(-c3cc(OCc4ccccc4C(F)(F)F)c(C(=O)N(C)C)s3)c2cc1OC | 8.1 | -0.07 | 7.43 | 5.43 | 16.2 | 1.47 | 3.4 | -4.64 | 10.4 | 0.68
Cc1ccc2c(-c3ccnc(Nc4ccccc4)n3)c(-c3ccc(F)cc3)nn2n1 | 31.6 | 5.12 | 20.2 | 4.3 | 11.8 | 8.09 | 31.4 | -4.65 | 6.11 | 3.75
CC(=O)NCc1cccc(C#Cc2cncnc2Nc2ccc(OCc3cccc(F)c3)c(Cl)c2)c1 | 1.37 | 0.64 | 2.98 | 0.24 | 4.11 | 2.29 | -2.24 | 0.84 | -8.1 | 1.59
CC(C)COC(=O)c1ccc2c(c1)/C(=C/Nc1ccc(S(N)(=O)=O)cc1)C(=O)N2 | 30.4 | 6.02 | 40.2 | 8.8 | 48.5 | 1.73 | 4.75 | 3.35 | 70.1 | 3.84
COC(=O)Nc1nc2ccc(Oc3ccc(NC(=O)Nc4cccc(Cl)c4)cc3)cc2[nH]1 | 41.6 | 8.53 | 22 | 11.7 | 26.1 | 0.76 | 2.29 | 2 | 3.42 | 2.85
CCn1cc(-c2ccnc3[nH]ccc23)c(-c2cccc(NC(=O)Nc3ccc(OCc4ccccc4)cc3)c2)n1 | -2.6 | -2.42 | -0.53 | -0.62 | 8.83 | -1.03 | 1.79 | 0.94 | 3.41 | 2.05
O=C(Nc1n[nH]c2cc(-c3ccc(F)cc3)ccc12)C1CC1 | 4.23 | 2.53 | 5.87 | 2.91 | 7.26 | 2.11 | 3.11 | -5.76 | 3.14 | 2.98
Nc1ncc(-c2cccc(S(N)(=O)=O)c2)c2scc(-c3ccc(F)c(Cl)c3)c12 | 2.2 | 2.61 | 3.28 | 1.75 | 1.1 | 82 | 91.6 | -1.25 | 14.3 | 3.16
Cc1ccc(O)cc1Nc1ccnc2cc(-c3ccccn3)ccc12 | 4.34 | 1.78 | 2.4 | 3.76 | 4.64 | 42 | 82.3 | -4.79 | 7.97 | 2.82
COc1ccc(CNC(=O)c2ccc(-c3cc(-c4nnc(C)o4)ccc3C)cc2)cc1 | -1.3 | 1.54 | 4.36 | 2.79 | 5.45 | 3.95 | 3.7 | 0.15 | 6.7 | -0.94
COc1ccc2c(-c3ccnc(Nc4cccc(OC(F)(F)F)c4)n3)cnn2n1 | 11.1 | 2.97 | 7.33 | 2.73 | 12.3 | 2.09 | 5.53 | -3.37 | 17.1 | 0.72
CCc1nn2ncccc2c1-c1ccnc(NC2CC2)n1 | 2.38 | -0.25 | 2.68 | 1.72 | 1.87 | 3.61 | 3.63 | -2 | 6.05 | 3.98
Cc1cccc2c1NC(=O)/C2=N\Nc1ccc(S(N)(=O)=O)cc1 | 1.49 | 2.26 | 1.7 | 0.44 | 6.52 | 4.98 | 6.66 | -2.96 | 9.17 | 3.73
CN(C)CCOc1ccc(-c2nc(-c3ccncc3)c(-c3ccc4c(c3)CC/C4=N\O)[nH]2)cc1 | 0.58 | 1.83 | 3.37 | 1.52 | 2.87 | 2.32 | 3.33 | -2.09 | 7.21 | 1.33
CCn1c(-c2nonc2N)nc2cnc(Oc3cccc(NC(=O)c4ccc(N(C)C)cc4)c3)cc21 | -1.16 | 0.09 | 0.73 | -0.04 | 1.6 | 1.57 | 3.29 | -5.17 | 2.67 | 6.99
Cc1cccc(Nc2ncc(-c3ccccc3)o2)c1 | 6.23 | 3.27 | 11.7 | 1.16 | 12.2 | 7.08 | 5.35 | 1.38 | 6.17 | 2.74
CN1CCC(n2cnc(-c3ccc(F)cc3)c2-c2ccnc(Nc3ccccc3)n2)CC1 | 1.74 | 0.31 | 1.95 | 1.52 | 3.75 | 3.25 | 5.32 | 1.84 | 8.53 | 2.13

Structure (SMILES) | inhibition [1] [%] | inhibition [2] [%] | inhibition [3] [%] | inhibition [4] [%] | inhibition [5] [%] | inhibition [6] [%] | inhibition [7] [%] | inhibition [8] [%] | inhibition [9] [%] | inhibition [10] [%]
c1ccc(COc2ccc(Nc3ncnc4ccc(-c5ccco5)cc34)cc2)cc1 | -2.33 | -0.32 | 3.16 | -0.16 | 0.74 | 0.01 | 1.09 | -4.95 | 3.2 | 2.29
NS(=O)(=O)c1ccc(Nc2ncc(-c3ccccc3)o2)cc1 | 8.51 | 5.29 | 15.4 | 3.31 | 16.7 | 4.63 | 5.69 | -1.15 | 13.2 | 8.3
CCCN1CCC(c2ccc(Nc3nc(Nc4cc(F)ccc4C(N)=O)c4cc[nH]c4n3)c(OC)c2)CC1 | 3.87 | 4.25 | 9.14 | 2.83 | 7.22 | 3.85 | 6.29 | -2.8 | 83 | 2.78
N#Cc1c(NC(=O)CN2CCOCC2)sc2c1CCCC2 | 0.84 | 2.29 | 4.03 | 2.17 | 2.8 | 2.2 | 3.56 | -1.25 | 12.8 | 2.73
Nc1nc(-c2cccc(Cl)c2)c(-c2ccc3ncccc3n2)s1 | -0.34 | 2.86 | 7.16 | 2.95 | 5.02 | 4.04 | 4.05 | -3.11 | -0.66 | 2.19
CS(=O)(=O)CCNCc1ccc(-c2ccc3ncnc(Nc4ccc(OCc5ccccc5)c(C(F)(F)F)c4)c3c2)o1 | -0.59 | 2.63 | 2.63 | 2.74 | 1.42 | -2.21 | 4.38 | -7.44 | 9.83 | 2.91
c1ccc(-c2nc3n(c2-c2ccc4c(c2)OCO4)CCC3)nc1 | 2.69 | -0.27 | 2.27 | -0.01 | 3.2 | 1.77 | 1.77 | -1.06 | 0.07 | 0.45
Fc1ccc(-c2nn3ccccc3c2-c2ccncc2)cc1 | 0.45 | 0.38 | 0.3 | -0.15 | -0.76 | 2.39 | 7.59 | 0.8 | 2.44 | 1.94
CCNC(=O)O[C@H]1CN[C@H](C#Cc2cc3ncnc(Nc4ccc(OCc5cccc(F)c5)c(Cl)c4)c3s2)C1 | 3.06 | 3.01 | 1.6 | 2.47 | 1.74 | 3.06 | 3.99 | -3.3 | 10.4 | 1.24
CCCN(CCS(C)(=O)=O)Cc1ccc(-c2ccc3ncnc(Nc4ccc(OCc5cccc(F)c5)c(Cl)c4)c3c2)o1 | 0.23 | 0.15 | 1.45 | 2.2 | 2.15 | 2.27 | 2.93 | -3.81 | 5.96 | 1.47
c1cc(-c2cnn3nc(N4CCOCC4)ccc23)nc(NC2CC2)n1 | 0.98 | 1.83 | 1.21 | 1.5 | 2.55 | 3.34 | 6.11 | -8.45 | 60.1 | 1.84
COc1ccc(-c2oc3ncnc(N)c3c2-c2ccc(NC(=O)Nc3cc(C(F)(F)F)ccc3F)cc2)cc1 | 98.4 | 88.4 | 101 | 87.2 | 98.5 | 3.68 | 8.48 | -5.26 | 14.6 | 1.73
CC(=O)Nc1cccc(C#Cc2cncnc2Nc2ccc(OCc3cccc(F)c3)c(Cl)c2)c1 | -0.49 | 0.63 | 0.88 | -1.1 | 1.69 | 5.05 | 8.59 | 1.05 | 7.9 | 2.48
CNC(=O)c1cccc(C#Cc2cncnc2Nc2ccc(OCc3cccc(F)c3)c(Cl)c2)c1 | 0.53 | 2.25 | 1.08 | 0.94 | 2.86 | 1.86 | 3.33 | -0.77 | 9.1 | 2.9
O=C(O[C@H]1CN[C@H](C#Cc2cc3ncnc(Nc4ccc(Cc5ccccc5)cc4)c3s2)C1)N1CCOCC1 | -3.47 | 0.67 | 1.13 | -0.77 | -1.7 | -0.97 | 1.36 | -1.59 | 1.6 | 0
N#Cc1c(NC(=O)c2ccc(F)cc2)sc2c1CCCC2 | -0.28 | 0.21 | 0.82 | 0.15 | 1.15 | 1.7 | 2.45 | -3.45 | 2.26 | 1.91
COc1ccc(-c2cc3c(N)ncnc3o2)cc1 | 2.94 | -0.36 | 1.81 | 0.53 | 0.25 | 0.91 | 2.2 | -0.95 | 0.09 | 0.51
